# Positions count from the first letter of the chain named. Over roughly 9,900 sequences, “r (bound/input frequency ratio)” has its median near 0.7; the highest 2% begin near 6.5. This is one part of a sample in which the highest values are shown more often than they occur.
# B1: ENSMUSG00000031028.245|Tub (ssRNA)
# RNA: GGGAGUUCUACAGUCCGACGAUCGCUUCGAUAUCCGCAUGCUAGCCCUCCAUUGGGAUGGCACCACUCAUCUGGUGGGCUUGGGAACUCCAAGCUCUUGCCUGUGUGCCAUCUGUGAGAAGCUUCUUGGAGCUGAGACACCAGAGGGAAGCAAAGAGCAUUUAGACAUUGCUUUUUGCUUUGAAAUAGAUAUGUUUGGAAACGCUAAGUAGAAGUUUAAAAAGUAGAGUCAUGUAGAGUCAUGCUUUGAAUAUGUGGGUCAUGCUUUAGAUAUGAAGAGGCUAUGCAGGUAAGGAGGCUGGAUCUCUUGCGGUCGCACUAGUGUGGAAUUCUCGGGUGUCAAGG
# B2: ENSMUSG00000028439.189|Fam219a|1:11;21:28 (ssRNA)
# RNA: GGGAGUUCUACAGUCCGACGAUCGCUUCGAUAUCCGCAUGCUAACACACACACAUGUACCCGACACACACAUGAGCCUAUCUGUCCAGGGAACCAGAUUGGUGUCCGAGAUGAGGAAAUGGCUGUGGCCUGGGAAAUCAGUGAGAGGCCGCUUGGGAAUGAGAAUGCAGUGGACUGAAAGCACAGCCUGGCCAUCUGGAACCUGGGUUCUGGUCCCAGCCUCGGCAUUCUCCCUGAGCUCCUAAGCAAUUCCCAGGCUUCUCUAGGGCUUCAGUUCUCACAACUGGAAAAUAAAGAGUAGCUGCUCUUGCGGUCGCACUAGUGUGGAAUUCUCGGGUGUCAAGG
# B3: ENSMUSG00000031028.94|Tub (ssRNA)
# RNA: GGGAGUUCUACAGUCCGACGAUCGCUUCGAUAUCCGCAUGCUAAGCUCUGGUGGUCAGCAGAAAGCACUCCCACUUCAAAAGGGCCCAUUAGGCCCAAAGGGGGUUAGGAGUGGUAGGGAUAGGUGCGUGGCAGGUCCCUGCUAGGAUUGCAGGGGCCUGGCCAUGUGUAUUAGCUGGAGGCUUAGAAUGCUAGCUCAUUUGUUGCUACAGAUUUGCCCAGUGCUUGCACACGUAAGAACCCAGCUCUCAAGGCCAAAUAUCUGAGUGGAUGGGGAUGAUAGGAGUCAUCCAGUAGACUCCCUCUCUUGCGGUCGCACUAGUGUGGAAUUCUCGGGUGUCAAGG
# B4: ENSMUSG00000058297.426|Spock2 (ssRNA)
# RNA: GGGAGUUCUACAGUCCGACGAUCGCUUCGAUAUCCGCAUGCUAGUGGCAGGCCCCAGGGGUCCAGAAGUUUGUCCCUCUCUAAAACGCUCCCCACCCCAUACUGCUUUUCACCCCACUGAGACCGAGUCCCACAAAGGUAGGCAGAACAGCUGUUCCUGGUGGGGCUGAAGGUUCCCAAGUAGCUUCUAGUUAAGCAAGCUUCGUGUUUCCUCAGGAGCAAGGUCACACAGGUCAGAUUAUUGUCGGUCCUGCGGGCCUCAUCCUUGAAUAAGCUGCCUGCCCAGUUCCUCCAUCCGUGUUCCCUCUUGCGGUCGCACUAGUGUGGAAUUCUCGGGUGUCAAGG
# B5: ENSMUSG00000061578.1442|Ksr2 (ssRNA)
# RNA: GGGAGUUCUACAGUCCGACGAUCGCUUCGAUAUCCGCAUGCUAAGGAAGGCAAGUAGGAUGGAUGGAUGAGUGAGUGGAUAGGUAGGUAUAUAAAUGGAUGGAUGGGUGAUGGAUGGGUAAAUGAAUGGAUAGGUAUGUGAAUGAAUGGAUGAUGGAUGAAUGGAUGGGUAGGUGGGUAGAUAGGUAUAUGAAUGAAUGGAUGAAUGGAUGGGUGAAUGGAUGGAUAGGUAUGUGAAUAAAUGGAUGGAUGGAUGGAUUGAUUUGUGAAUGAAUGGAUGAAUGGAUGGGUAGGUGGGUGGAUGCUCUUGCGGUCGCACUAGUGUGGAAUUCUCGGGUGUCAAGG
# B6: ENSMUSG00000061578.1445|Ksr2 (ssRNA)
# RNA: GGGAGUUCUACAGUCCGACGAUCGCUUCGAUAUCCGCAUGCUAGAUGGAUGAGUGAGUGGAUAGGUAGGUAUAUAAAUGGAUGGAUGGGUGAUGGAUGGGUAAAUGAAUGGAUAGGUAUGUGAAUGAAUGGAUGAUGGAUGAAUGGAUGGGUAGGUGGGUAGAUAGGUAUAUGAAUGAAUGGAUGAAUGGAUGGGUGAAUGGAUGGAUAGGUAUGUGAAUAAAUGGAUGGAUGGAUGGAUUGAUUUGUGAAUGAAUGGAUGAAUGGAUGGGUAGGUGGGUGGAUGCAUAGGCAAGUAGAUGAACUCUUGCGGUCGCACUAGUGUGGAAUUCUCGGGUGUCAAGG
# B7: ENSMUSG00000061578.1446|Ksr2 (ssRNA)
# RNA: GGGAGUUCUACAGUCCGACGAUCGCUUCGAUAUCCGCAUGCUAUGAGUGAGUGGAUAGGUAGGUAUAUAAAUGGAUGGAUGGGUGAUGGAUGGGUAAAUGAAUGGAUAGGUAUGUGAAUGAAUGGAUGAUGGAUGAAUGGAUGGGUAGGUGGGUAGAUAGGUAUAUGAAUGAAUGGAUGAAUGGAUGGGUGAAUGGAUGGAUAGGUAUGUGAAUAAAUGGAUGGAUGGAUGGAUUGAUUUGUGAAUGAAUGGAUGAAUGGAUGGGUAGGUGGGUGGAUGCAUAGGCAAGUAGAUGAAUGAAUACUCUUGCGGUCGCACUAGUGUGGAAUUCUCGGGUGUCAAGG
# B8: ENSMUSG00000061578.1451|Ksr2|37:41;132:136 (ssRNA)
# RNA: GGGAGUUCUACAGUCCGACGAUCGCUUCGAUAUCCGCAUGCUAGAUGGAUGGGUGAUGGAUGGGUAAAUGAAUGGAUAGCAUACUGAAUGAAUGGAUGAUGGAUGAAUGGAUGGGUAGGUGGGUAGAUAGGUAUAUGAAUGAAUGGAUGAAUGGAUGGGUGAAUGGAUGGAUAGCAUACUGAAUAAAUGGAUGGAUGGAUGGAUUGAUUUGUGAAUGAAUGGAUGAAUGGAUGGGUAGGUGGGUGGAUGCAUAGGCAAGUAGAUGAAUGAAUAUGUGGGUAGAAGGGUGAGUGGGUGGAUGAACUCUUGCGGUCGCACUAGUGUGGAAUUCUCGGGUGUCAAGG
# B9: ENSMUSG00000061578.1441|Ksr2 (ssRNA)
# RNA: GGGAGUUCUACAGUCCGACGAUCGCUUCGAUAUCCGCAUGCUACCAAUCAGGAAGGCAAGUAGGAUGGAUGGAUGAGUGAGUGGAUAGGUAGGUAUAUAAAUGGAUGGAUGGGUGAUGGAUGGGUAAAUGAAUGGAUAGGUAUGUGAAUGAAUGGAUGAUGGAUGAAUGGAUGGGUAGGUGGGUAGAUAGGUAUAUGAAUGAAUGGAUGAAUGGAUGGGUGAAUGGAUGGAUAGGUAUGUGAAUAAAUGGAUGGAUGGAUGGAUUGAUUUGUGAAUGAAUGGAUGAAUGGAUGGGUAGGUGGGCUCUUGCGGUCGCACUAGUGUGGAAUUCUCGGGUGUCAAGG
# B10: ENSMUSG00000061578.1443|Ksr2|85:89;180:184 (ssRNA)
# RNA: GGGAGUUCUACAGUCCGACGAUCGCUUCGAUAUCCGCAUGCUAGCAAGUAGGAUGGAUGGAUGAGUGAGUGGAUAGGUAGGUAUAUAAAUGGAUGGAUGGGUGAUGGAUGGGUAAAUGAAUGGAUAGCAUACUGAAUGAAUGGAUGAUGGAUGAAUGGAUGGGUAGGUGGGUAGAUAGGUAUAUGAAUGAAUGGAUGAAUGGAUGGGUGAAUGGAUGGAUAGCAUACUGAAUAAAUGGAUGGAUGGAUGGAUUGAUUUGUGAAUGAAUGGAUGAAUGGAUGGGUAGGUGGGUGGAUGCAUAGGCUCUUGCGGUCGCACUAGUGUGGAAUUCUCGGGUGUCAAGG
# B11: ENSMUSG00000061578.1440|Ksr2 (ssRNA)
# RNA: GGGAGUUCUACAGUCCGACGAUCGCUUCGAUAUCCGCAUGCUAUAGAUGCCAAUCAGGAAGGCAAGUAGGAUGGAUGGAUGAGUGAGUGGAUAGGUAGGUAUAUAAAUGGAUGGAUGGGUGAUGGAUGGGUAAAUGAAUGGAUAGGUAUGUGAAUGAAUGGAUGAUGGAUGAAUGGAUGGGUAGGUGGGUAGAUAGGUAUAUGAAUGAAUGGAUGAAUGGAUGGGUGAAUGGAUGGAUAGGUAUGUGAAUAAAUGGAUGGAUGGAUGGAUUGAUUUGUGAAUGAAUGGAUGAAUGGAUGGGUACUCUUGCGGUCGCACUAGUGUGGAAUUCUCGGGUGUCAAGG
# B12: ENSMUSG00000061578.1450|Ksr2 (ssRNA)
# RNA: GGGAGUUCUACAGUCCGACGAUCGCUUCGAUAUCCGCAUGCUAUAAAUGGAUGGAUGGGUGAUGGAUGGGUAAAUGAAUGGAUAGGUAUGUGAAUGAAUGGAUGAUGGAUGAAUGGAUGGGUAGGUGGGUAGAUAGGUAUAUGAAUGAAUGGAUGAAUGGAUGGGUGAAUGGAUGGAUAGGUAUGUGAAUAAAUGGAUGGAUGGAUGGAUUGAUUUGUGAAUGAAUGGAUGAAUGGAUGGGUAGGUGGGUGGAUGCAUAGGCAAGUAGAUGAAUGAAUAUGUGGGUAGAAGGGUGAGUGGGUGCUCUUGCGGUCGCACUAGUGUGGAAUUCUCGGGUGUCAAGG
# B13: ENSMUSG00000061578.1444|Ksr2 (ssRNA)
# RNA: GGGAGUUCUACAGUCCGACGAUCGCUUCGAUAUCCGCAUGCUAAGGAUGGAUGGAUGAGUGAGUGGAUAGGUAGGUAUAUAAAUGGAUGGAUGGGUGAUGGAUGGGUAAAUGAAUGGAUAGGUAUGUGAAUGAAUGGAUGAUGGAUGAAUGGAUGGGUAGGUGGGUAGAUAGGUAUAUGAAUGAAUGGAUGAAUGGAUGGGUGAAUGGAUGGAUAGGUAUGUGAAUAAAUGGAUGGAUGGAUGGAUUGAUUUGUGAAUGAAUGGAUGAAUGGAUGGGUAGGUGGGUGGAUGCAUAGGCAAGUACUCUUGCGGUCGCACUAGUGUGGAAUUCUCGGGUGUCAAGG
# B14: ENSMUSG00000061578.1439|Ksr2 (ssRNA)
# RNA: GGGAGUUCUACAGUCCGACGAUCGCUUCGAUAUCCGCAUGCUAUUGAUUUAGAUGCCAAUCAGGAAGGCAAGUAGGAUGGAUGGAUGAGUGAGUGGAUAGGUAGGUAUAUAAAUGGAUGGAUGGGUGAUGGAUGGGUAAAUGAAUGGAUAGGUAUGUGAAUGAAUGGAUGAUGGAUGAAUGGAUGGGUAGGUGGGUAGAUAGGUAUAUGAAUGAAUGGAUGAAUGGAUGGGUGAAUGGAUGGAUAGGUAUGUGAAUAAAUGGAUGGAUGGAUGGAUUGAUUUGUGAAUGAAUGGAUGAAUGGACUCUUGCGGUCGCACUAGUGUGGAAUUCUCGGGUGUCAAGG
# B15: ENSMUSG00000061578.1444|Ksr2|79:83;174:178 (ssRNA)
# RNA: B13 RNA with G122C, U123A, A124U, U125A, G126C, G217C, U218A, A219U, U220A, G221C
# B16: ENSMUSG00000061578.1448|Ksr2 (ssRNA)
# RNA: GGGAGUUCUACAGUCCGACGAUCGCUUCGAUAUCCGCAUGCUAUAGGUAGGUAUAUAAAUGGAUGGAUGGGUGAUGGAUGGGUAAAUGAAUGGAUAGGUAUGUGAAUGAAUGGAUGAUGGAUGAAUGGAUGGGUAGGUGGGUAGAUAGGUAUAUGAAUGAAUGGAUGAAUGGAUGGGUGAAUGGAUGGAUAGGUAUGUGAAUAAAUGGAUGGAUGGAUGGAUUGAUUUGUGAAUGAAUGGAUGAAUGGAUGGGUAGGUGGGUGGAUGCAUAGGCAAGUAGAUGAAUGAAUAUGUGGGUAGAAGCUCUUGCGGUCGCACUAGUGUGGAAUUCUCGGGUGUCAAGG
# Molecular target: TDP-43 (Homo sapiens, UniProt Q13148 1-414)
# Test: RNA Bind-n-Seq with designed 260-mer pool; 25 mM Tris-HCl, 150 mM KCl, 3 mM MgCl2, BSA (printed 500 mg/mL), 20 units/mL SUPERase IN; pH not stated; 500 nM RNA pool, 1 h, 4 C; TDP-43 5, 50, 500 nM; high values mean tight binding
# Conditions: protein: recombinant; tags: SBP (GST cleaved off with PreScission; pGEX-GST-SBP)
# Procedure, shortened: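 Streptavidin beads captured recombinant SBP-tagged TDP-43 at 5, 50 or 500 nM, and the beads were incubated for 1 h at 4 °C with 500 nM of an in vitro-transcribed pool of 260-nt 3′ UTR oligos in 25 mM Tris-HCl, 150 mM KCl, 3 mM MgCl2, BSA and SUPERase IN. After washing, bound RNA was eluted with biotin, reverse transcribed, PCR-amplified and sequenced. Binding is reported as R, the mapped-read-normalized abundance of each oligo in the bound sample divided by its abundance in the input. Two independent protein batches served as duplicates.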
# TDP-43, sequence (Q13148 whole entry): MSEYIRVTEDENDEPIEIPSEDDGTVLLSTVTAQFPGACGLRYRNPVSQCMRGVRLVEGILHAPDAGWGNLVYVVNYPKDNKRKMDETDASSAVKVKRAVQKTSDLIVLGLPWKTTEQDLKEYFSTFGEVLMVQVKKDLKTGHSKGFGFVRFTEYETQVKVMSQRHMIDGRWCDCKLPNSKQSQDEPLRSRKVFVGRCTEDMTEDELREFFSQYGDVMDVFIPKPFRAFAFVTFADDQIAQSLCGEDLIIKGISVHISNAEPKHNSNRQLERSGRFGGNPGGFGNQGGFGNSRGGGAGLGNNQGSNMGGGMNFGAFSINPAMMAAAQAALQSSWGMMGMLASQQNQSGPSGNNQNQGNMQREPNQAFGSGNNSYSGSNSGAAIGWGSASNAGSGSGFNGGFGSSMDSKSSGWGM
row,Binder,binding signal
1,B1,2.93 R (bound/input frequency ratio)
2,B2,0.604 R (bound/input frequency ratio)
3,B3,0.759 R (bound/input frequency ratio)
4,B4,0.272 R (bound/input frequency ratio)
5,B5,7.5 R (bound/input frequency ratio)
6,B6,4.8 R (bound/input frequency ratio)
7,B7,11 R (bound/input frequency ratio)
8,B8,5.32 R (bound/input frequency ratio)
9,B9,5.22 R (bound/input frequency ratio)
10,B10,6.75 R (bound/input frequency ratio)
11,B11,11.5 R (bound/input frequency ratio)
12,B12,4.15 R (bound/input frequency ratio)
13,B13,3.7 R (bound/input frequency ratio)
14,B14,6.02 R (bound/input frequency ratio)
15,B15,5.84 R (bound/input frequency ratio)
16,B16,6.14 R (bound/input frequency ratio)

# Source: paper PMC12864922, “TDP-43 directly inhibits mRNA accumulation in neurites through modulation of mRNA stability”
